From PubChem BioAssay (NCI) come the findings set out here.

Test in all cases: NCI-60 one-dose screen, 48 h (100 = growth as untreated, 0 = no growth, -100 = all killed)
Conditions in all cases: 10 µM unless noted

In assay [1] the test system is NCI-H23 lung.
In assay [2] the test system is NCI-H226 lung.
Assay [3] has as its system NCI-H322M lung.
Assay [4] relates to HOP-62 NSCLC.
Assay [5] concerns NCI-H460 lung.
Assay [6] concerns HOP-92 NSCLC.
Assay [7] has as its system NCI-H522 lung.
Assay [8] concerns A549/ATCC NSCLC.
The test system of assay [9] is 786-0 renal.
The test system of assay [10] is COLO 205 colon.

Compounds without any hit were thinned out: in the full panel of roughly 83,000, 20% have a hit.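 Values shown are percent growth following 48 h exposure of cells in 96-well plates to a single concentration of compound; below 10 was considered active.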 A number with no mark means an inactive call. Active and inactive are the calls of the source.

For the compound `Cn1c(=O)c2[nH]c(CCCCC(=O)O)nc2n(C)c1=O`, the growth in assay [1] is 114%; in [2], 118%; in assay [3] it was 101%; in assay [4], 108%; in assay [5], 116%; in assay [6], 88.9%. Moreover, the growth is 96.2% in [7], 103% in assay [8] and 114% in assay [9].

Take `ClCC(Cl)C1CCC(Cl)C(Cl)C1` (stereo not given): the growth in assay [1] is 105%; in assay [2] it was 119%; in assay [3], 107%; in assay [4], 111%; in assay [5], 107%; in assay [6], 105%. Also, the growth in assay [7] is 102%; in [8] it was 98.2%; in assay [9], 96.8%.

For `Nc1ccn(C2OC(CO)C(O)C2F)c(=O)n1` (stereo not given), the growth is 83.7% in [1]; 101% in [2]; 107% in assay [3]; 63.5% in assay [4]; 70.1% in assay [5]; 78.3% in [6]. In addition, the growth in assay [7] is 51.4%; in assay [8], 68%; in assay [9], 79.9%; in assay [10], 65.1%.

Take `CC(=O)c1cccc(NS(=O)(=O)c2ccc(C)cc2)c1`: the growth in [1] was 83.9%; in assay [2], 91%; in assay [3], 103%; in [4], 89.9%; in assay [5], 102%; in assay [6], 74.4%. The growth is 64.4% in assay [7], 100% in assay [8], 89.5% in assay [9] and 117% in [10].

On to `CCCCCCCCCCCCCC/C=C\C(CC(=O)O)C(=O)O` (stereo not given), for which the growth in assay [1] was 108%; in [2] it was 109%; in assay [3], 117%; in assay [4], 105%; in [5] it was 106%; in assay [6] it was 106%. For the same compound, the growth in assay [7] is 107%; in assay [8], 103%; in [9] it was 103%.

Turning to `O=S(=O)(c1ccc(NC(=S)NCc2cccnc2)cc1)N1CCCCC1`, the growth in [1] was 87%; in [2] it was 86.7%; in [3], 91.4%; in [4], 83.1%; in assay [5], 63%; in assay [6], 86.2%. Further, the growth is 19.1% in assay [7], 65.2% in assay [8], 93.8% in assay [9] and 63% in [10].

For the compound `CC1CC(C)S(=O)(=O)C1` (stereo not given), the growth is 106% in assay [1]; 105% in assay [2]; 113% in assay [3]; 115% in assay [4]; 116% in assay [5]; 120% in [6]. Besides, the growth is 97.8% in [7], 92.6% in assay [8] and 107% in [9].

Consider `Cc1[nH]c(=S)[nH]c(=O)c1C`, for which the growth is 101% in [1]; 99.7% in [2]; 114% in [3]; 107% in [4]; 109% in assay [5]; 125% in assay [6]. The growth in assay [7] is 95.4%; in assay [8], 94.3%; in assay [9], 106%; in assay [10], 115%.

Regarding `NC(=S)N/N=C/c1ccc(OC(=O)COc2ccccc2)cn1`, the growth in [1] was 28.2%; in assay [2], 92%; in assay [3], 54%; in [4], 57.9%; in [5] it was 83.5%; in [6], 63.8%. The values for the growth in [7], in [8] and in assay [9] were 58%, 107% and 22%, respectively.

For `Nc1c(O)c(S(=O)(=O)O)c(O)c2c1C(=O)c1ccccc1C2=O`, the growth in assay [1] was 21.5%; in assay [2], 41.2%; in assay [3], 39%; in assay [4], 42.6%; in assay [5], 8.34% (active); in assay [6], 14.4%. Also, the growth in assay [7] is 7.56% (active); in assay [8], 19%; in assay [9], 59.6%; in assay [10], 6.29% (active).

For `O=C(NCc1ccco1)Nc1cccc2c(NC(=O)NCc3ccco3)cccc12`, the growth in assay [1] is 75.5% [100 µM]; in assay [2], 112% [100 µM]; in assay [3], 120% [100 µM]; in [4], 104% [100 µM]; in [5], 111% [100 µM]; in assay [6] it was 124% [100 µM]. For the same compound, the figures for the growth in assay [7], in assay [8] and in assay [9] were 36.5% [100 µM], 108% [100 µM] and 104% [100 µM], respectively.

Turning to `O=C1NCC2CCCC1C2` (stereo not given), the growth is 105% in [1]; 104% in assay [2]; 96.8% in assay [3]; 115% in assay [4]; 120% in [5]; 130% in assay [6]. Moreover, the results for the growth in assay [7], in [8] and in assay [9] were 90.3%, 97.6% and 99.5%, respectively.

Regarding `Cc1cc2c(C(C)C)c(O)c(O)c(C=Nc3ccccc3[N+](=O)[O-])c2c(O)c1-c1c(C)cc2c(C(C)C)c(O)c(O)c(C=Nc3ccccc3[N+](=O)[O-])c2c1O`, the growth is 71.4% in assay [1]; 82.8% in assay [2]; 89.2% in assay [3]; 83.4% in [4]; 87% in assay [5]; 61% in assay [6]. For the same compound, the values for the growth in [7], in assay [8] and in assay [9] were 64.4%, 52% and 96.1%, respectively.

As to `CC(=O)NCNC(C)=O`, the growth in assay [1] is 113%; in assay [2], 99.8%; in [3], 110%; in assay [4] it was 108%; in assay [5] it was 113%; in [6], 150%. Moreover, the growth in [7] was 119%; in [8] it was 96.7%; in [9] it was 109%.

Turning to `Cc1ccccc1NC(=O)Oc1ccc(Cl)cc1C(=O)c1ccccc1`, the growth in assay [1] was 95.1%; in assay [2], 92.5%; in assay [3], 99.1%; in assay [4], 88.1%; in assay [5], 104%; in assay [6] it was 83.9%. Further, the growth is 88.4% in assay [7], 91% in assay [8] and 102% in assay [9].
